Results published in PubChem BioAssay (NCI).
The panel holds about 79,000 compounds, 15% with a hit somewhere; the sample as a whole holds those more often. Values without a mark were called inactive. Calls of active or inactive are those of the source. No stated cut-off is given here; in the data, active means growth inhibition above about 70%; inactive means the rest.

Assay: NCI Yeast Anticancer Drug Screen. Data for the rad50EPP+ strain (AID 151);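 further: 0% = growth of vehicle-treated control cultures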
Conditions: S. cerevisiae rad50 mutant strain, at 100.0 µM, active compounds read high
In short: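 Compounds were applied to the rad50EPP+ yeast strain, which bears a defined DNA repair alteration, and growth inhibition was determined relative to vehicle-treated cultures.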
In the case of `Cc1cccc2c(C(O)CBr)cc(-c3ccc(Cl)cc3)nc12` (stereo not given), the growth inhibition is reported as 54%.
For `CN(C)C[C@H]1CC[C@@H](CN(C)C)C1=O`, the growth inhibition was 84% (active).
With `CC1=C(SCCO)C(=O)c2ccccc2C1=O` the growth inhibition was 71% (active).
With `COC(=O)CCNc1c2ccccc2nc2cccc([N+](=O)[O-])c12` the growth inhibition was 97% (active).
In the case of `CC(/C=C/c1ccc2c(c1)OCO2)[N+](=O)[O-]` (stereo not given), the growth inhibition is reported as 99% (active).
In the case of `COC(=O)C1=C(C)NC(C)=C(C(=O)OCCCN2CCC(c3ccccc3)(c3ccccc3)CC2)C1c1cccc([N+](=O)[O-])c1` (stereo not given), the growth inhibition is reported as 82% (active).
For `CCOC(=O)c1cnc2c(C(F)(F)F)cccc2c1N=[N+]=[N-]`, the growth inhibition was 97% (active).
In the case of `O=[N+]([O-])c1cc2no[n+]([O-])c2cc1N1CCCCC1`, the growth inhibition is reported as 98% (active).
For `COC(=O)c1ccc(NCC2=CC(=O)C=CC2=O)cc1O`, the growth inhibition was 92% (active).
In the case of `CCCCCCCCNC(=O)C1=C(C)NC(C)=C(C(=O)NCCCCCCCC)C1`, the growth inhibition is reported as 25%.
With `S=C(Nc1ccc(Cl)c(Cl)c1)SCc1ccc2c(c1)OCO2` the growth inhibition was 97% (active).
In the case of `O=S(=O)(CCCl)c1ccccc1Cl`, the growth inhibition is reported as 84% (active).
For `Nc1ccccc1CC(O)C(=O)O` (stereo not given), the growth inhibition was 4%.
Work on `CN(C)c1ccc(Sc2ccc3nc(N)nc(N)c3c2)cc1` yielded a growth inhibition of 28%.
With `CC(C)C1=CCC2C(=C1)CCC1C(C)(C(=O)O)CCCC21C` (stereo not given) (tested in a mixture with another compound) the growth inhibition was 47%.
Compound `Cc1ccc(S(=O)(=O)Oc2cc(Cl)c(Cl)cc2Cl)cc1` has a growth inhibition of 66%.
With `CSC(=S)Nc1cc(C)ccn1` the growth inhibition was 91% (active).
`CC(C)c1cc(C(C)C)c(O)c(C([O-])[O-])c1.CC(C)c1cc(C(C)C)c(O)c(C([O-])[O-])c1.CC(C)c1cc(C(C)C)c(O)c(C([OH2+])[OH2+])c1.CC(C)c1cc(C(C)C)c(O)c(C([OH2+])[OH2+])c1.[Cu+2].[Cu+2].[OH3+].[OH3+]` gave a growth inhibition of 21%.
For `Cc1cc(I)ccc1N`, the growth inhibition was 74% (active).
For `CC(Br)C(=O)c1ccc2cc(Br)c3ccccc3c2c1` (stereo not given), the growth inhibition was 39%.
Work on `O=C(Nc1ccccc1)OCCc1ccc(Cl)c(Cl)c1` yielded a growth inhibition of 30%.
For `O=Cc1cccc2ccc3ccccc3c12`, the growth inhibition was 95% (active).
With `O=[N+]([O-])CC(SCc1ccccc1)c1ccc2c(c1)OCO2` (stereo not given) the growth inhibition was 98% (active).
In the case of `CC1(Cl)CC(O)C2(CC1Br)C1(C)OC1C1OC1(Br)C2(C)C` (stereo not given), the growth inhibition is reported as 73% (active).
`Cc1cc(O)cc(O)c1N=Nc1ccc([N+](=O)[O-])cc1` showed a growth inhibition of 21%.
In the case of `CCCCCCCCCCCCCC[N+](C)(CC(=O)[O-])Cc1ccccc1` (stereo not given), the growth inhibition is reported as 98% (active).
`CC1=NN(c2cccc(Cl)c2)C(=O)C1` showed a growth inhibition of -26%.
Compound `CC(=O)OCc1ccc(O)c(C=O)c1` has a growth inhibition of 60%.
Compound `Cc1ccc2ccc3cccc4ccc1c2c34` has a growth inhibition of 31%.
In the case of `Cc1nc(-[n+]2nc(-c3ccncc3)nn2-c2ccccc2)sc1C`, the growth inhibition is reported as 36%.
In the case of `C(CCSC1=NCCN1)CSC1=NCCN1` (tested in a mixture with another compound), the growth inhibition is reported as 99% (active).
`CCCCCCCCCCC(=O)Cl` showed a growth inhibition of 46%.
With `COC1C=COC2(C)Oc3c(C)c(O)c4c(c3C2=O)/C(=N/C2CCC(O)OC2C)C=C(NC(=O)/C(C)=C\C(=O)C2CC2C(O)C(C)C(O)C(C)C(OC(C)=O)C1C)C4=O` (stereo not given) the growth inhibition was -6%.
`S=c1[nH]nc(Nc2ccc(Cl)cc2)s1` gave a growth inhibition of 23%.
For `O=C1CSC(/C=C/c2ccccc2)N1c1ccc(-c2ccc(-n3c(-c4ccccc4)nc4ccccc4c3=O)cc2)cc1` (stereo not given), the growth inhibition was 29%.
For `O=C1C=CC(=O)N1c1ccc2c(c1)Cc1cc(NC(=O)C(F)(F)F)ccc1-2`, the growth inhibition was 88% (active).
Compound `Brc1ccc(-c2cc3c(cc2C2SCCS2)OCO3)cc1` has a growth inhibition of 51%.
With `Oc1ccc2ccccc2c1C(c1ccc(Cl)cc1)c1c(O)ccc2ccccc12` the growth inhibition was -44%.
`C[CH2][Sn]([CH2]C)([O]C(=O)C(OC(C)=O)c1ccccc1)[O]C(=O)C(OC(C)=O)c1ccccc1` (stereo not given) showed a growth inhibition of 9%.
With `Cc1ccc2ccc(O)cc2c1` the growth inhibition was 46%.

Assay: NCI Yeast Anticancer Drug Screen. Data for the mgt1 strain (AID 153)
Conditions: S. cerevisiae mgt1 mutant growth inhibition; at 1.2 µM; active compounds read high
In short: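 Strain: mgt1 yeast, one of a set carrying defined DNA damage repair or cell cycle control alterations. Compound-treated growth compared with vehicle.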
For `Cc1cccc2c(C(O)CBr)cc(-c3ccc(Cl)cc3)nc12` (stereo not given), the growth inhibition was -2%.
With `CN(C)C[C@H]1CC[C@@H](CN(C)C)C1=O` the growth inhibition was 16%.
`CC1=C(SCCO)C(=O)c2ccccc2C1=O` gave a growth inhibition of -3%.
`COC(=O)CCNc1c2ccccc2nc2cccc([N+](=O)[O-])c12` gave a growth inhibition of 61%.
Compound `CC(/C=C/c1ccc2c(c1)OCO2)[N+](=O)[O-]` (stereo not given) has a growth inhibition of 1%.
Work on `COC(=O)C1=C(C)NC(C)=C(C(=O)OCCCN2CCC(c3ccccc3)(c3ccccc3)CC2)C1c1cccc([N+](=O)[O-])c1` (stereo not given) yielded a growth inhibition of -5%.
In the case of `CCOC(=O)c1cnc2c(C(F)(F)F)cccc2c1N=[N+]=[N-]`, the growth inhibition is reported as 0%.
For `O=[N+]([O-])c1cc2no[n+]([O-])c2cc1N1CCCCC1`, the growth inhibition was 4%.
Compound `COC(=O)c1ccc(NCC2=CC(=O)C=CC2=O)cc1O` has a growth inhibition of 9%.
Work on `CCCCCCCCNC(=O)C1=C(C)NC(C)=C(C(=O)NCCCCCCCC)C1` yielded a growth inhibition of 0%.
For `S=C(Nc1ccc(Cl)c(Cl)c1)SCc1ccc2c(c1)OCO2`, the growth inhibition was -2%.
For `O=S(=O)(CCCl)c1ccccc1Cl`, the growth inhibition was 1%.
With `Nc1ccccc1CC(O)C(=O)O` (stereo not given) the growth inhibition was 4%.
`CN(C)c1ccc(Sc2ccc3nc(N)nc(N)c3c2)cc1` gave a growth inhibition of -5%.
In the case of `CC(C)C1=CCC2C(=C1)CCC1C(C)(C(=O)O)CCCC21C` (stereo not given) (tested in a mixture with another compound), the growth inhibition is reported as 0%.
`Cc1ccc(S(=O)(=O)Oc2cc(Cl)c(Cl)cc2Cl)cc1` gave a growth inhibition of 0%.
Work on `CSC(=S)Nc1cc(C)ccn1` yielded a growth inhibition of -34%.
Work on `CC(C)c1cc(C(C)C)c(O)c(C([O-])[O-])c1.CC(C)c1cc(C(C)C)c(O)c(C([O-])[O-])c1.CC(C)c1cc(C(C)C)c(O)c(C([OH2+])[OH2+])c1.CC(C)c1cc(C(C)C)c(O)c(C([OH2+])[OH2+])c1.[Cu+2].[Cu+2].[OH3+].[OH3+]` yielded a growth inhibition of -2%.
Compound `Cc1cc(I)ccc1N` has a growth inhibition of 36%.
`CC(Br)C(=O)c1ccc2cc(Br)c3ccccc3c2c1` (stereo not given) showed a growth inhibition of -1%.
Work on `O=C(Nc1ccccc1)OCCc1ccc(Cl)c(Cl)c1` yielded a growth inhibition of -4%.
With `O=Cc1cccc2ccc3ccccc3c12` the growth inhibition was -2%.
For `O=[N+]([O-])CC(SCc1ccccc1)c1ccc2c(c1)OCO2` (stereo not given), the growth inhibition was 9%.
`CC1(Cl)CC(O)C2(CC1Br)C1(C)OC1C1OC1(Br)C2(C)C` (stereo not given) showed a growth inhibition of -18%.
Work on `Cc1cc(O)cc(O)c1N=Nc1ccc([N+](=O)[O-])cc1` yielded a growth inhibition of 11%.
`CCCCCCCCCCCCCC[N+](C)(CC(=O)[O-])Cc1ccccc1` (stereo not given) showed a growth inhibition of 2%.
`CC1=NN(c2cccc(Cl)c2)C(=O)C1` gave a growth inhibition of -21%.
Compound `CC(=O)OCc1ccc(O)c(C=O)c1` has a growth inhibition of -24%.
`Cc1ccc2ccc3cccc4ccc1c2c34` gave a growth inhibition of -1%.
Compound `Cc1nc(-[n+]2nc(-c3ccncc3)nn2-c2ccccc2)sc1C` has a growth inhibition of -4%.
Work on `C(CCSC1=NCCN1)CSC1=NCCN1` (tested in a mixture with another compound) yielded a growth inhibition of -2%.
Compound `CCCCCCCCCCC(=O)Cl` has a growth inhibition of -21%.
In the case of `COC1C=COC2(C)Oc3c(C)c(O)c4c(c3C2=O)/C(=N/C2CCC(O)OC2C)C=C(NC(=O)/C(C)=C\C(=O)C2CC2C(O)C(C)C(O)C(C)C(OC(C)=O)C1C)C4=O` (stereo not given), the growth inhibition is reported as 0%.
For `S=c1[nH]nc(Nc2ccc(Cl)cc2)s1`, the growth inhibition was -1%.
In the case of `O=C1CSC(/C=C/c2ccccc2)N1c1ccc(-c2ccc(-n3c(-c4ccccc4)nc4ccccc4c3=O)cc2)cc1` (stereo not given), the growth inhibition is reported as -2%.
In the case of `O=C1C=CC(=O)N1c1ccc2c(c1)Cc1cc(NC(=O)C(F)(F)F)ccc1-2`, the growth inhibition is reported as 11%.
`Brc1ccc(-c2cc3c(cc2C2SCCS2)OCO3)cc1` gave a growth inhibition of -52%.
In the case of `Oc1ccc2ccccc2c1C(c1ccc(Cl)cc1)c1c(O)ccc2ccccc12`, the growth inhibition is reported as -34%.
With `C[CH2][Sn]([CH2]C)([O]C(=O)C(OC(C)=O)c1ccccc1)[O]C(=O)C(OC(C)=O)c1ccccc1` (stereo not given) the growth inhibition was 0%.
`Cc1ccc2ccc(O)cc2c1` gave a growth inhibition of -25%.
